An excerpt weighted towards active compounds, which were near 7.5% of everything screened.
HCMV inh: human cytomegalovirus inhibition; HFF cells, HCMV-luciferase reporter, 72 h; active compounds read low; activity change, negative = inhibition, % at 57.5 µM; 410,000 compounds, 4.5% hits; AID 1259415; in the data active = activity change below about -60%; inconclusive = no clear call, values can overlap the other calls; inactive = above about -39%
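Luciferase read-out from HCMV-luciferase-infected HFFs (MOI 1 PFU/cell) 72 h post infection at 37C; compounds added after 16 h cell attachment; activity normalized between buffer-only basal and Salinomycin (10uM) inhibitor controls.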
VACV Venus inh: vaccinia inhibition (Venus reporter). Potency, µM (top dose mostly 36.5 µM), usual class: inhibitors. 330,000 compounds, 0.46% hits. Vaccinia virus Venus reporter expression, fluorescence; calls by dose curve; tested in A549 cells; note: nearly all actives have a fitted effect of over 30% in size
Giardia FBPA inh: blocks Giardia fructose-bisphosphate aldolase activity. AID 2451. A8B2U2. purified Giardia FBPA. Potency, µM (doses to about 59.6 µM), hits mostly inhibitors. 290,000 compounds, 0.71% hits; note: nearly all actives have a fitted effect of over 55% in size
Target sequence (A8B2U2 whole entry, looked up): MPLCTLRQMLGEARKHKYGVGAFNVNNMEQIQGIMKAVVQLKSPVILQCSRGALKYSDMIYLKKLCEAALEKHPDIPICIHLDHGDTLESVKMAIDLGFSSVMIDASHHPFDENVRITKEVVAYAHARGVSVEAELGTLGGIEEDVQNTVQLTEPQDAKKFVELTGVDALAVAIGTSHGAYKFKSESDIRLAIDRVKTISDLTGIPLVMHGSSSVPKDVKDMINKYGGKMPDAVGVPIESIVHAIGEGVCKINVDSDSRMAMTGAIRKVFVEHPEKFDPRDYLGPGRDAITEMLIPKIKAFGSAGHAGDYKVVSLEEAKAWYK
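Giardia FBPA (40 nM reagent) was preincubated 10 min at RT with compound (up to 57.5 uM final), then substrate plus GAPDH/TPI/NAD/arsenate coupling system with diaphorase/resazurin was added; resorufin fluorescence (525/598 nm) was read after 20 min.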
VACV mCherry inh: inhibitors of vaccinia virus infection (mCherry reporter signal); Vaccinia virus mCherry reporter infection, fluorescence; Potency, µM (titrated, usually from 36.5 µM), usual class: inhibitors; 310,000 compounds, 0.63% hits; calls by dose curve; tested in A549 cells; note: nearly all actives have a fitted effect of over 35% in size
FMDV inh: foot and mouth disease virus antiviral activity. FMDV antiviral cell-based qHTS. Potency, µM (titrated, usually from 57.9 µM), usual class: inhibitors. 410,000 compounds, 1.2% hits; calls by dose curve; tested in HEK293T cells; note: read-out not given here; nearly all actives have a fitted effect of over 45% in size
HCV inhibitor: HCV inhibition | Huh7.5.1 HCVcc-Cre infection, luciferase reporter, 44 h | Potency, µM (top dose mostly 41.8 µM), hits mostly inhibitors | 340,000 compounds, 3.4% hits | AID 651820
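HCVcc-Cre virus at an moi near 0.5 was added right after compound to cells cultured 4 h from seeding (1,000 cells/well). Luciferase activity was determined 44 h later, 15 min after substrate addition at RT.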
Hits are given with their value; n = inactive; u = inconclusive; x = no result shown; ! = not confirmed by another sample; [ ] = remark or other dose. Unless noted, calls come from the whole dose curve; as a rule, active = well fitted curve in the direction sought with a large enough effect; inconclusive = small, poorly fitted or top-dose-only effect, or another doubt; inactive = no such curve, though single readings can be large; an effect the other way counts as inactive or inconclusive.

SMILES | HCMV inh | VACV Venus inh | Giardia FBPA inh | VACV mCherry inh | FMDV inh | HCV inhibitor
COc1ccc2[nH]c(C(=O)N/N=C/c3ccc(OC)c(O)c3)cc2c1 | -74.0 | n | n | 11.2µM | n | n
O=C(c1cnc(N2CCOCC2)c2ccccc12)N1CCN(c2ccccc2)CC1 | n | n | x | n | u | x
COC(=O)[C@]12C[C@H](CC(=O)N3CCOCC3)C(=O)N(Cc3ccc4c(c3)OCO4)C1=C[C@H](C(C)(C)C)O[C@@H]2C | n | x | x | x | x | x
C=CCc1cccc(/C=N/NC(=O)c2ccccc2OC)c1O | -97 | x | u | x | n | u
O=C(NC1c2ccccc2-c2ccccc21)N1CCOCC1 | n | 10µM | n | 11µM | x | n
Cc1c(C(=O)NCC2(N3CCOCC3)CCCCCC2)cnn1-c1nccc(-c2ccccc2F)n1 | x | n | x | n | n | x
CCCS(=O)(=O)c1c(S(=O)(=O)CCC)c2cc(C(C)(C)C)ccn2c1C(=O)c1ccc(OC)c(OC)c1 | n | n[7.34 µM] | x | n[7.34 µM] | n | x
COc1ccc(C2c3cc(OC)c(OC)cc3CC(=O)N2c2cccc(C#N)c2)cc1 (stereo not given) | n | n | x | n | n | x
Cc1ccc(-n2c(C)nc3c(cnn3-c3ccc(F)cc3)c2=O)cc1 | -83 | n | n | n | u | u
Cc1cccc(-c2nnc(SCc3nc4ccccc4[nH]3)n2Cc2ccco2)c1 | -61 | u | n | n[1.46 µM] | n | u
Cc1ccc(C2=NC(C(F)(F)F)(C(F)(F)F)c3c(n(-c4ccc(F)cc4)c(=O)[nH]c3=O)N2)cc1 | n | u | n | u | u | u
Cc1cc(C)c2nc(/N=C(\N)NC(=O)Nc3ccccc3)nc(C)c2c1 | u | n | n | u | u | 11.2µM
COc1ccc2ccccc2c1/C=N\NC(=O)c1cccnc1 | n | n[7.34 µM] | x | n[7.34 µM] | n | u
Cc1ccc2c(c1)Cc1c(nc(-c3ccc(F)cc3)nc1SCC(=O)N1CCCCC1)O2 | n | n | x | n | n | x
O=C(NCCc1ccccc1)O[C@H]1CC[C@@]23CCCN2C(=O)CCC[C@H]3[C@H]1Cc1ccccc1 | n | x | x | x | x | x
COc1cc2ccccc2c2c1CCCC2=O | n | n | n | x | n | 12.6µM
COc1ccc(NS(=O)(=O)c2cccc(C(=O)NCc3ccccc3CN3CCCC3)c2)cc1 | n | x | x | x | n | 11.2µM
O=C(c1ccc2c(=O)n(-c3ccccc3)c(=S)[nH]c2c1)N1CCN(c2ccccc2)CC1 | n | x | x | x | u | 11.2µM
O=C1CN(C(=O)CSc2nc3cc(Cl)ccc3c(=O)n2Cc2ccccc2)c2ccccc2N1 | u | n | n | n | n | 11.2µM
Cc1ccc2nsnc2c1S(=O)(=O)N1CCN(Cc2ccc3c(c2)OCO3)CC1 | n | n | n | n | x | 22µM!
Cc1sc2ncnc(OCC(=O)N3CC(=O)Nc4ccccc43)c2c1C | n | n | n | n | n | n
O=S(=O)(c1ccc(SCCOc2ccc(F)cc2)nc1)N1CCCC1 | u | x | x | x | u | 16µM
Cc1nn(C(=O)CCCC(=O)NCc2ccccc2)c2ccccc12 | n | x | x | x | n | 22.4µM
CN(Cc1ccccc1)C(=O)c1cccc(NC(=O)Cc2ccc(NC(=O)C3CCN(C(=O)c4ccccc4)CC3)cc2)c1 | n | n | x | n | n | n[8.37 µM]
CCOc1ccc(NC(=O)c2cccc(S(=O)(=O)NCc3cccnc3)c2)cc1 | n | n | x | n | n | x
SMILES | HCMV inh | VACV Venus inh | Giardia FBPA inh | VACV mCherry inh | FMDV inh | HCV inhibitor
CN(CCOc1ccc(Cl)cc1)c1ccc(S(=O)(=O)N2CCCCC2)cn1 | n | x | n | x | n | 14µM
O=[N+]([O-])c1cc(NS(=O)(=O)c2ccc(Cl)nc2)ccc1Cl | n | n | x | u | n | n
N#Cc1ccc(NC(=O)CSc2nc3[nH]c(=O)cc(O)c3s2)cc1 | -92 | x | x | x | n | n
C=CCNC(=O)C1CCN(c2nc(C)cc(-c3ccccc3)n2)CC1 | n | n | n | n | n | 2.8µM
CC(C)(C)OC(=O)NCCCCCNC(=O)c1[nH]cnc1C(=O)N[C@@H](CCCCNC(=O)OC(C)(C)C)C(=O)OC(C)(C)C | x | u | n | n | n | u
O=C(CSc1nnc(CNC(=O)c2ccccc2F)o1)NC1CCCC1 | n | n | x | n | n | n
CC(C)C[C@H]1CN([C@@H](Cc2ccc(O)cc2)CN2CCC[C@H]2CN2C(=O)C(=O)NC[C@@H]2Cc2ccccc2)C(=O)C(=O)N1CC1CCCCCC1 | n | n | x | n | n | x
CCOc1cc(/C=N/NC(N)=O)cc(Br)c1OCc1ccccc1 | n | n | n | u | u | u
CC(C)n1ncc2c(C(=O)Nc3ccc(S(N)(=O)=O)cc3)cc(C3CC3)nc21 | n | x | x | x | u | n
COc1ccccc1N(C)S(=O)(=O)c1ccc(C(=O)Nc2ncc(C)s2)cc1 | u | n | x | n | u | 14.1µM
O=S(=O)(c1ccccc1)N1CCC(O)(CSc2ccc(F)cc2)CC1 | -86.1 | u | n | u | u | 11.2µM
Fc1cccc(-c2cc3cnc(Nc4cccc(C(F)(F)F)c4)cc3[nH]2)c1 | n | x | x | x | x | x

Bioassay records (PubChem BioAssay)
